# Experimental data as given in the supplement of paper PMC10338343.
# ± gives the standard deviation. Over roughly 6,600 sequences, “pre-steady-state target cleavage rate” has its median near 0.07; the highest 2% begin near 0.72. This is one part of a sample in which the highest values are shown more often than they occur.
# Test system: MIWI (PIWIL1) piRISC loaded with Kctd7 piRNA (30 nt)
# Experiment: pre-steady-state target cleavage rate (min^-1); MIWI and MILI are mouse PIWI proteins and EfPiwi is from a freshwater sponge; tags in brackets are library labels; higher = faster piRNA-guided slicing of the target
# Conditions: guide: Kctd7 piRNA 5'p-UGUUAAUCUCUCAGAGAAGGUGACAGUGAU; auxiliary factor: 500 nM mouse GTSF1
# Experimental: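 Cleave-'n-Seq: a library of target RNAs (target site embedded in constant flanks, ACAGCATTCCGCGTTAGTGATATCCG... 5' flank; DNA-blocked outside the site) at 0.1 nM was incubated with 1 nM active mouse MILI or MIWI piRISC (synthetic 5'-monophosphorylated piRNA guide) with or without 500 nM mouse GTSF1 at 33 °C for 1 min to 16 h. Uncleaved targets were sequenced and normalised to non-target controls, and the pooled three trials were fitted to a burst-and-steady-state model to give the pre-steady-state cleavage rate (min^-1; k3 is constrained to at most 1e-4). Sequence is the target site only; target names encode pairing extent (gX:gY) and contiguous / 1-mismatch / 2-mismatch / bulge geometry. Fits with R² ≤ 0 are excluded.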
row,Sequence,pre-steady-state target cleavage rate
1,ACUCACUGUCACCUUCUCUGAGAGAUUAACA,0.781 ± 0.054
2,UAGUGACUCUCCUUCUCUGAGAGUUUAACA,0.035 ± 0.007
3,UAGUGACAGUGGAUCUCUGAGAAAUUAACA,< 0.0001
4,UACACUGCUCACCUUCUCUGAGAGAUUAACA,0.623 ± 0.035
5,UACACACUCACCUUCUCUGAGAGAUUAACA,0.568 ± 0.044
6,AUGACUGUCACCUUCACUGAGAGAUUAACA,0.541 ± 0.032
7,AUCACUGUCACCGUCUCUGAGAGAUUAACA,0.608 ± 0.038
8,UAGUGUGUCACCUACUCUCAGAGAUUAACA,0.0454 ± 0.009
9,UAGACUGUCACCUUCUCUGAGAAGAUUAACA,0.0399 ± 0.0084
10,UUCACUGUCACCUUCUCCUGAGAGAUUAACA,0.795 ± 0.21
11,UACUCUGUCACCAUCUCUGAGAGAUUAACA,0.69 ± 0.036
12,UACCUGUCACCUUCUCUGAGAGAUUAACA,0.773 ± 0.051
13,AUCACUGUCACCUUCUCCUGAGAGAUUAACA,0.645 ± 0.17
14,UAGUCAGUCACCUUCUCUGAGAGAUUAACA,0.722 ± 0.034
15,UACACUGUUCACCUUCUCUGAGAGAUUAACA,0.614 ± 0.025
16,UUCACUGUCACCUUUUCUGAGAGAUUAACA,0.679 ± 0.028
17,AUCACUGUCACCUUGUCUGAGAGUUUAACA,0.745 ± 0.15
18,UAGUGACAGUGCUUCACUGAGAGAUUAACA,0.00805 ± 0.0033
19,UAGUGAGUCACCUUCUGUGAGAGAUUUUGA,0.012 ± 0.0055
20,AUCACUGUCAGCUUCUCUGAGAGUUUAACA,0.149 ± 0.018
21,UUCACUGUCACCUUCUCUGAGCGAUUAACA,0.13 ± 0.0091
22,AACACUGUCACCAUCUCUGAGAGAUUAACA,0.77 ± 0.035
23,UACACUGUCACCUCUCUGAGAGAUUAACA,0.5 ± 0.035
24,AUGACUGUCAGCUUCUCUGAGAGAUUAACA,0.721 ± 0.046
25,UAGACUGUCACCUUCUCUGAGAGCAUUAACA,0.38 ± 0.025

row,Sequence,pre-steady-state target cleavage rate
1,UAGUCUGUCACCUUCUCUGAGUGAUUUACA,0.0221 ± 0.0058
2,AUCACUGUCACCUUCUUCUGAGAGAUUAACA,0.212 ± 0.046
3,AACACUGUCACCUUCUCUGAGAGAUUAACA,0.746 ± 0.03
4,UAGUGACAGUGCCUUCUCUGAGAGAUUAACA,0.356 ± 0.034
5,AUCACUGUCACCAUCUCUGAGAGAUAAACA,0.31 ± 0.03
6,AUCACUGUCACCUUCUCUGAGGGAUUAACA,0.75 ± 0.041
7,UAGUGACACACCAACUCUGAGAGAUUAACA,0.0222 ± 0.0043
8,AUCACUCACACCUUCUCUGAGAGAUUAACA,0.587 ± 0.027
9,UAGUGUGUCACCUUCUCUGACUCAUUUUGA,0.0047 ± 0.0045
10,UUCACACUCACCUUCUCUGAGAGAUUUUGA,0.0972 ± 0.024
11,UAGACUGUCACCAUUCUCUGAGAGAUUAACA,0.792 ± 0.055
12,UACACUGUCGCCUUCUCUGAGAGAUUAACA,0.708 ± 0.042
13,UUCACUGUCACCGUCUCUGAGAGAUUAACA,0.509 ± 0.022
14,UAGAGUGACACCUUCUCUGAGAGAUUAACA,0.55 ± 0.023
15,UAGUGAGUCACCUUAUCUGAGAGAUUAACA,0.363 ± 0.02
16,UUCACUGUCUCGUUCUCUGAGAGAUUAACA,0.631 ± 0.035
17,AUCUCUGUCACCUUCUCUCAGAGAUUAACA,0.105 ± 0.0088
18,UAGACUCACACCUUCUCUGAGAGAUAUUGA,0.0233 ± 0.0066
19,AUCUGUGUCACCUUCUCUGAGAGAUUAACA,0.417 ± 0.025
20,UAGUGACUCCACCUUCUCUGAGAGAUUAACA,0.415 ± 0.04
21,UAAACUGUCACCUUCUCUGAGAGAUUAACA,0.677 ± 0.03
22,AUCACUGUCACCGUUCUCUGAGAGAUUAACA,0.774 ± 0.052
23,UAGUCGGUCACCUUCUCUGAGAGAUUAACA,0.73 ± 0.037
24,UAGUGACAGACCUUCUCUGAGAGAUAUACA,0.0324 ± 0.0083
25,UUCACUGGUCACCUUCUCUGAGAGAUUAACA,0.652 ± 0.034

row,Sequence,pre-steady-state target cleavage rate
1,UAGACUGUCACCGUCUCUGAGAGAUUAACA,0.769 ± 0.037
2,UACAGCUGUCACCUUCUCUGAGAGAUUAACA,0.749 ± 0.036
3,UAGUGAGUCACCUUCUGUCAGAGAUUAACA,0.00937 ± 0.0041
4,UAGUGACACAGCUUCUCUGAGAGAUUAUGA,0.00591 ± 0.0022
5,UUCACUGUCACCUCCUCUGAGAGAUUAACA,0.639 ± 0.021
6,UACACCUGUCACCUUCUCUGAGAGAUUAACA,0.79 ± 0.051
7,UAGUCGUCACCUUCUCUGAGAGAUUAACA,0.7 ± 0.049
8,UAGUGACAGCCCUUCUCUGAGAGAUUAACA,0.184 ± 0.019
9,UAGUGACUCUACCUUCUCUGAGAGAUUAACA,0.122 ± 0.014
10,UAGACUGUCACCUUCUCUGAGGAUUAACA,0.00433 ± 0.0033
11,AUCACUGUCACCUUCUCUGAGAGUAUUUGA,0.109 ± 0.034
12,UACUGUGUCACCUUCUCUGAGAGAUUAACA,0.63 ± 0.027
13,AUCUCUGUCACCAUCUCUGAGAGAUUAACA,0.633 ± 0.03
14,UUCACUGUCACCUCUCUGAGAGAUUAACA,0.501 ± 0.037
15,UUCAGUGUCACCUUCUCUGAGAGAUAAACA,0.264 ± 0.033
16,UAGACUGUCACCUUGUCUGAGAGAUUUACA,0.659 ± 0.12
17,UAGUGAGUCUCCUUCUCUGAGAGAUUUACA,0.0124 ± 0.0051
18,AUCUCUGUCACCUUCUCUGAGAGUUUAACA,0.711 ± 0.12
19,AUCACUGACACCAUCUCUGAGAGAUUAACA,0.603 ± 0.037
20,UUCACUGUCACCUUCUCUGACGAGAUUAACA,0.0334 ± 0.0098
21,UUCACUGUCACCUCUCUCUGAGAGAUUAACA,0.289 ± 0.022
22,UAGACUGUCACCUUCUCUCAGAGAUUAACA,0.154 ± 0.016
23,UUCACAGUCACCUUCUGUGAGAGAUUAACA,0.363 ± 0.035
